Screens (PubChem)
Sampled rows, rich in hits. Any-hit rate of the full collection: about 4.2%.
TCR act – activators of T cell receptors; AID 504894; primary human leukocytes, anti-CD3, IL-2 HTRF, 48 h; Potency, µM (doses to about 9.22 µM), hits mostly activators; 330,000 tested, under 10 active
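Primary human leukocytes were stimulated with a-CD3 beads plus compounds for 48 hr without co-stimulation; secreted IL-2 was quantified by HTRF using a-IL-2-K (europium cryptate) and a-IL-2-d2, excited at 320nm with acceptor emission read at 665nm.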
Sfp inh – blocks B. subtilis Sfp PPTase activity; Q9F4F7; 310,000 tested, 3.5% active; AID 1490; Potency, µM, hits mostly inhibitors; Biochemical Sfp PPTase activity, qHTS;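 further: the enzyme is Sfp with the accession as filed and its product quenches rhodamine fluorescence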
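Step 1, compound plus 15 nM Sfp-PPTase, 15 min, room temperature. Step 2, add rhodamine-CoA (5 uM) and BHQ-2-YbbR (12.5 uM). Step 3, read 525/598 nm fluorescence at 0 and 30 min.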
uPA generation – inhibitors of cell surface uPA generation | Potency, µM (series often up to 38.3 µM), usual class: inhibitors | 330,000 tested, 0.31% active | cell surface uPA generation assay, qHTS | AID 540303; active means well fitted inhibition curve with a large enough effect; inconclusive means small, poorly fitted or top-dose-only effect; inactive means no such curve, though single readings can be large or run the other way; tested in mouse RAW 264.7 cells; further: nearly all actives have a fitted effect of over 55% in size
ClpP mod – qHTS Assay for Activators of ClpP; purified B. subtilis ClpP, FRET peptide cleavage, 20 min; Potency, µM (doses to about 57.5 µM); 340,000 tested, 1.9% active; active means well fitted falling curve with a large enough effect; inconclusive means small, poorly fitted or top-dose-only effect; inactive means no such curve, though single readings can be large or run the other way; further: the source files actives as falling curves though it sought activators and does not explain the sign; nearly all actives have a fitted effect of over 65% in size
Target sequence (P80244 whole entry, looked up): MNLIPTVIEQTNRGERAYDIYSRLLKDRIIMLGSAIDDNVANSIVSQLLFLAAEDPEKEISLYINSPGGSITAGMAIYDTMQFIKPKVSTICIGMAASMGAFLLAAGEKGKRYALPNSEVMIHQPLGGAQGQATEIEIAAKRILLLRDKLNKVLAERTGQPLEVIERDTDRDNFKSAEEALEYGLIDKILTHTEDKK
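FRET quenching reversal measured ClpP activation: 10 microg/mL B. subtilis ClpP at pH 8 with the FRET-FV decapeptide, read at 430 nm after 320 nm excitation. The 20-min minus 0-min signal was scaled between DMSO/no-enzyme wells and ADEP (5.8 microM final).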
Each line names hits and unclear results; the compound was inactive in the other large screens. Unless noted, the call rests on the fitted dose curve; in most records, active means well fitted curve in the direction sought with a large enough effect; inconclusive means small, poorly fitted or top-dose-only effect, or another doubt; inactive means no such curve, though single readings can be large; an effect the other way counts as inactive or inconclusive.

COc1ccccc1-c1nn2c(C3COc4ccccc4O3)nnc2s1 (stereo not given)	Sfp inh 20µM, ClpP mod inconclusive
Cc1cccc(-n2c(SCN3C(=O)c4ccccc4C3=O)nc3ccccc3c2=O)c1	none (no result: uPA generation, ClpP mod)
Fc1cccc(F)c1/C=C/c1ccc2ccccc2n1	none
COc1ccc(CNC(=O)CCn2c(=O)[nH]c3ccccc3c2=O)cc1	ClpP mod 28µM (no result: TCR act)
COc1ccc(N(C(=O)c2ccccc2F)S(=O)(=O)c2ccc3c(c2)n(C)c(=O)n3C)cc1	none (no result: TCR act, Sfp inh, uPA generation)
Cc1ccc(-c2nc(CN3CCCCC3)cc(CN3CCCCC3)c2O)cc1	Sfp inh 40µM (no result: ClpP mod)
NCCNc1ccc([N+](=O)[O-])c(Sc2nc3ccccc3[nH]2)c1	none
O=S1(=O)CCOC[C@H](c2ccccc2)N1Cc1ccc(Cl)c(Cl)c1	none (no result: TCR act, Sfp inh, uPA generation)
Cc1cccc(NC(=O)CSc2ccc(-c3ccco3)nn2)c1C	Sfp inh 22µM
C(=C\c1ccco1)/c1ccc2ccccc2n1	Sfp inh 50µM (no result: ClpP mod)
Cc1occc1-c1nnc(SCC(=O)NCCc2ccccc2)o1	none (no result: ClpP mod)
CC(C)(C)c1ccc(OCCCCCCN2CCNCC2)cc1	none (no result: Sfp inh, ClpP mod)
COc1ccc2nc3cccc(OC)c3nc2c1	none
CCOc1ccc(NC(=S)N(CCc2ccncc2)C(C)C)cc1	Sfp inh 50µM
COc1cc2c(cc1OC)-c1cc(NC3CCCCCCC3)nc(=O)n1CC2	ClpP mod inconclusive
Cc1cccc(NC(=S)N2CCOCC2)c1C	Sfp inh 71µM
CC1=C(C(=O)Nc2ccccc2)C(c2cc(Br)ccc2F)n2ncc(C(=O)Nc3ccccc3)c2N1 (stereo not given)	none (no result: TCR act, Sfp inh, uPA generation)
Cc1ccc(/C=C/C(=O)Nc2cc(S(N)(=O)=O)ccc2O)cc1	Sfp inh 28µM
COCCn1cc(C(=O)N2CCN(C)CC2)c2c3ccccc3n(C)c2c1=O	ClpP mod 11µM (no result: TCR act)
CC1(C)CC(NC(=O)C2CCN(S(=O)(=O)c3ccc(Cl)c(C(F)(F)F)c3)CC2)CC(C)(C)N1	none (no result: Sfp inh)
COc1ccccc1N1CCN(/N=C\c2ccccc2)CC1	none
Cn1c(CC(=O)Nc2ccccc2)cc2ccccc21	uPA generation 4.47µM
CCn1c(SC(C)C(=O)NCc2ccco2)nnc1-c1ccccc1 (stereo not given)	none (no result: TCR act, Sfp inh, uPA generation)
O=C(Cc1csc2ccccc12)NCc1cccc(Br)c1	none (no result: TCR act, Sfp inh, uPA generation)
O=C(NNc1nc2ccccc2s1)C1CC1	Sfp inh 45µM
O=C(O)CCCN1C(=O)/C(=C\C(Cl)=C\c2ccccc2)SC1=S	uPA generation 5.01µM
COc1cccc(-c2nc(SCC(=O)NC3CCCC3)c(-c3ccc(F)cc3)[nH]2)c1	ClpP mod 35.5µM (no result: TCR act, Sfp inh, uPA generation)
COC(=O)c1ccc2c(=O)n(CCCCCC(=O)NCc3ccc(OC)cc3)c(=O)[nH]c2c1	none (no result: TCR act, Sfp inh, uPA generation)
CCOC(=O)c1cc2c(=O)n3ccccc3nc2n(CCOC)c1=NC(=O)c1ccncc1	ClpP mod 12.6µM
CC(C)Cc1nc(N2CCOCC2)c(C#N)c2c1COC(C)(C)C2	ClpP mod 28µM
CO/N=C(\Cn1ncc(N2CCCC2)c(Br)c1=O)c1ccc(Cl)cc1	Sfp inh 89µM
COc1ccc(C)cc1NC(=O)CSc1ccc(-c2ccco2)nn1	Sfp inh 18µM
Cc1ccc(-n2ncc3c(NCCc4ccccc4)ncnc32)cc1C	ClpP mod 28µM (no result: TCR act, Sfp inh, uPA generation)
CCc1n[nH]c(=S)n1/N=C/c1ccc(N(CC)CC)cc1	none
COc1ccc(N2CCN(CC(=O)Nc3cc(C)on3)CC2)cc1	Sfp inh 50µM
Cc1nc(SCC(=O)O)n[nH]1	none (no result: ClpP mod)
COc1ccccc1N1CCN(CCNC(=O)Nc2cccc(C)c2C)CC1	ClpP mod 32µM
S=C(NCc1cccnc1)NCc1cccnc1	none (no result: TCR act)
COCCCNC(=O)Cn1cc(C(C)=O)c2ccccc21	none (no result: TCR act)
O=C(Cc1ccccc1)Nc1ccc2oc(-c3cccnc3)nc2c1	ClpP mod 28µM
CCn1c([N+](=O)[O-])nc2c1c(=O)[nH]c(=O)n2C	uPA generation 10µM
CNC(=O)c1ccc2nc(-c3ccco3)c(-c3ccco3)nc2c1	none (no result: TCR act, Sfp inh, uPA generation)
Cc1cccc(S(=O)(=O)c2cn(Cc3ccccc3)c3cc(N4CCCCC4C)c(F)cc3c2=O)c1 (stereo not given)	none (no result: TCR act, Sfp inh, uPA generation)
CCOc1ccc(-c2cc(NC(=O)Nc3ccccc3Cl)c(C(=O)OC)s2)cc1	ClpP mod 14µM (no result: TCR act, Sfp inh, uPA generation)
Cc1ccc(S(=O)(=O)N2C[C@H]3C(=O)C[C@@H](c4cccs4)N(S(=O)(=O)c4ccc(C)cc4)[C@H]3C[C@H]2c2ccccc2)cc1	none (no result: TCR act, Sfp inh, uPA generation)
